# PubChem BioAssay (NCATS)
# Records with an inconclusive call do not appear. Unmarked numbers belong to inactive results. This is one part of the list. Where a call stands in place of a potency, no number is given. The source made the active and inactive calls. Calls come from the whole dose curve; as a rule, active = well fitted curve in the direction sought with a large enough effect; inconclusive = small, poorly fitted or top-dose-only effect, or another doubt; inactive = no such curve, though single readings can be large; an effect the other way counts as inactive or inconclusive.
# Assays:
# [1] = target: Rap guanine nucleotide exchange factor 3 (Homo sapiens) (UniProt O95398); test: Confirmatory qHTS for antagonist of cAMP-regulated guanine nucleotide exchange factor 3 (EPAC1) (AID 1645880); note: nearly all actives have a fitted effect of over 55% in size; note: potency is the fitted concentration of half-maximal effect
# Outline: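 Nucleotide exchange uses 100 nM EPAC1, 250 nM RAP1B-BODIPY-GDP and 50 uM GDP, with compounds in a concentration-titration series. After 5 min at room temperature, fluorescence (480 nm ex/540 nm em) is read every 5 min for 30 min. Data are normalized to control ATA and DMSO.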
# [2] = target: Rap guanine nucleotide exchange factor 3 (Homo sapiens) (UniProt O95398); test: Confirmatory qHTS for agonist of cAMP-regulated guanine nucleotide exchange factor 3 (EPAC1) (AID 1645881); note: nearly all actives have a fitted effect of over 75% in size; note: potency is the fitted concentration of half-maximal effect;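 for activation: EPAC1 catalysed release of BODIPY-GDP from Rap1B seen as fluorescence loss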
# [3] = target: Rap guanine nucleotide exchange factor 4 (Homo sapiens) (UniProt Q8WZA2); test: Confirmatory qHTS for agonist of cAMP-regulated guanine nucleotide exchange factor 4 (EPAC2) (AID 1645884);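 note: nucleotide exchange releases bodipy-GDP from Rap1 and this lowers its fluorescence; nearly all actives have a fitted effect of over 65% in size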; note: potency is the fitted concentration of half-maximal effect
# [4] = target: Rap guanine nucleotide exchange factor 4 (Homo sapiens) (UniProt Q8WZA2); test: Confirmatory qHTS for antagonist of cAMP-regulated guanine nucleotide exchange factor 4 (EPAC2) (AID 1645885); note: nearly all actives have a fitted effect of over 25% in size; note: potency is the fitted concentration of half-maximal effect
# [5] = target: Rap guanine nucleotide exchange factor 3 (Homo sapiens) (UniProt O95398); test: Counterscreen qHTS for antagonist of cAMP-regulated guanine nucleotide exchange factor 3 (EPAC1) (AID 1645888);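 note: fluorescence loss as bound BODIPY-GDP is released from Rap1B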
# Outline: (§1)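 Rap1B-BODIPY-GDP 250 nM + GDP 50 uM; cpds 7-pt, final 9.74 nM–152 uM (activator mode) or from 7.32 nM upwards (inhibitor mode); RT; FI 480/540 nm at 5 and 30 min, then ± cAMP, reread.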
# [6] = target: Rap guanine nucleotide exchange factor 3 (Homo sapiens) (UniProt O95398); test: Counterscreen qHTS for agonist of cAMP-regulated guanine nucleotide exchange factor 3 (EPAC1) (AID 1645889); note: nearly all actives have a fitted effect of over 40% in size
# Outline: as §1
# [7] = target: Vitamin D3 receptor (Homo sapiens) (UniProt P11473); test: qHTS for Inhibitors of the vitamin D receptor (VDR): Hit Validation using a Beta-Lactamase Assay (AID 602202)
# Outline: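 Beta-lactamase reporter read-out (447 nm emission of cleaved FRET substrate, 2 h) after 18 h compound exposure of HEK293 cells carrying a VDR-GAL4 fusion and UAS reporter, stimulated with LG190178.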
# [8] = qHTS for Inhibitors of the vitamin D receptor (VDR): Hit Validation using a Cytotoxicity Assay (AID 602204); note: nearly all actives have a fitted effect of over 75% in size
# Outline: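 Using cycloheximide at high concentration as positive control and DMSO as negative, cells plated at 20,000 per well (4 h) are exposed to compounds for 18 h; ATP luminescence is read after 30 min.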
# [9] = target: Phosphoglycerate kinase, glycosomal (Trypanosoma brucei brucei) (UniProt P07378); test: qHTS for inhibitors of Phosphogylcerate Kinase: Hit Validation Screen (AID 686980); conditions: TbPGK coupled GAPDH assay, Kinase-Glo luminescence; note: potency is the fitted concentration of half-maximal effect; nearly all actives have a fitted effect of over 65% in size
# Outline: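 Luminescent ATP detection (Kinase-Glo Plus) follows a 60-minute room-temperature incubation, with wells lacking PGK as controls. Buffer: 100 mM TEA (pH 7.6), 5 mM MgCl2, 0.01% Tween-20. Coupling enzyme GAPDH (100 nM final) supplies unstable 1,3-BPG in-well.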
# [10] = target: DNA polymerase iota (Homo sapiens) (UniProt Q9UNA4); test: qHTS for Inhibitors of Polymerase Iota: Confirmatory Assay for Cherry-picked Compounds (AID 720496); conditions: Pol iota primer extension, TAMRA/BHQ fluorescence; note: potency is the fitted concentration of half-maximal effect
# Outline: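 Buffer-only wells, without enzyme, serve as negative control. Test wells hold 10 nM Pol iota preincubated 15 min with compound before 50 nM final fluorogenic DNA substrate is added; signal is read at 0 and 10 min.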
# [11] = target: Bifunctional 3'-5' exonuclease/ATP-dependent helicase WRN (Homo sapiens) (UniProt Q14191); test: qHTS for Inhibitors of WRN Helicase: Confirmatory Assay for Cherry-picked Compounds. (AID 720497); conditions: WRN helicase DNA unwinding, fluorescence kinetic; note: potency is the fitted concentration of half-maximal effect; nearly all actives have a fitted effect of over 65% in size
# Outline: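 WRN (20 nM) was preincubated 15 min at RT with compound, then started with 100 nM forked duplex oligonucleotide and 2 mM ATP. Unwinding was read kinetically by red fluorescence (ex 525/em 598 nm), normalized to enzyme-free and uninhibited controls.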
# [12] = target: Flap endonuclease 1 (Homo sapiens) (UniProt P39748); test: qHTS Assay for the Inhibitors of FEN1: Confirmatory Assay for Cherry-picked Compounds (AID 720498); conditions: FEN1 flap cleavage, TAMRA/BHQ2 fluorogenic DNA substrate; note: potency is the fitted concentration of half-maximal effect; nearly all actives have a fitted effect of over 60% in size
# Outline: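 FEN1 at 10 nM was preincubated with compound for 15 min at room temperature, then 50 nM (final) double-flap DNA substrate was added. TAMRA fluorescence released from the BHQ-2-quenched flap was read at 0 and 15 min (ex 525/em 598 nm).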
# [13] = qHTS for Inhibitors of WRN Helicase: Thiazole Orange DNA Binding Counterscreen (AID 720499); conditions: thiazole orange DNA binding displacement, fluorescence;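 note: drop in dye fluorescence marks compound binding to DNA; potency is the fitted concentration of half-maximal effect; nearly all actives have a fitted effect of over 60% in size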
# Outline: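 Thiazole orange displacement counterscreen: compounds added to 50 nM unlabeled DNA with 100 nM ThO. Fluorescence (ex 480, em 530 nm) read after 15 min at room temperature; activity flags nonspecific DNA binding.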
# [14] = target: DNA polymerase kappa (Homo sapiens) (UniProt Q9UBT6); test: qHTS for Inhibitors of Polymerase Kappa: Confirmatory Assay for Cherry-picked Compounds (AID 720501); conditions: purified Pol-kappa, fluorescent strand-displacement substrate; note: potency is the fitted concentration of half-maximal effect
# Outline: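 Strand-displacement fluorescence read-out: TAMRA reporter released from a BHQ-2-quenched template, measured at 525/598 nm over a 10 min kinetic window. Substrate was 50 nM final; enzyme was 10 nM Pol-kappa, preincubated 15 min at room temperature with compound.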
# [15] = target: DNA polymerase eta (Homo sapiens) (UniProt Q9Y253); test: qHTS for Inhibitors of Polymerase Eta: Confirmatory Assay for Cherry-picked Compounds (AID 720502); conditions: Pol eta primer extension, TAMRA/BHQ fluorescence, 10 min; note: potency is the fitted concentration of half-maximal effect
# Outline: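 Strand-displacement fluorescence (525 nm excitation, 598 nm emission) was read kinetically at 0 and 10 min after adding 50 nM final TAMRA-reporter/BHQ-2-template substrate. Beforehand, 10 nM Pol eta had been exposed to compound for 15 min at room temperature.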
# [16] = target: RecQ-like DNA helicase BLM (Homo sapiens) (UniProt P54132); test: qHTS for Inhibitors of WRN Helicase: BLM Helicase Counterscreen for WRN Inhibitors (AID 720503); conditions: Recombinant BLM helicase DNA unwinding, red fluorescence; note: potency is the fitted concentration of half-maximal effect; nearly all actives have a fitted effect of over 60% in size
# Outline: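 1 nM BLM, Tris pH 8.0/NaCl/MgCl2/DTT/Tween-20; cpd preinc 15 min RT; start w/ 100 nM DNA + 2 mM ATP final; fluorescence (ex 525/em 598) two reads 15 min apart; normalized to enzyme-free and DMSO controls.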
# Rap guanine nucleotide exchange factor 4 (Homo sapiens), sequence (Q8WZA2 whole entry, looked up): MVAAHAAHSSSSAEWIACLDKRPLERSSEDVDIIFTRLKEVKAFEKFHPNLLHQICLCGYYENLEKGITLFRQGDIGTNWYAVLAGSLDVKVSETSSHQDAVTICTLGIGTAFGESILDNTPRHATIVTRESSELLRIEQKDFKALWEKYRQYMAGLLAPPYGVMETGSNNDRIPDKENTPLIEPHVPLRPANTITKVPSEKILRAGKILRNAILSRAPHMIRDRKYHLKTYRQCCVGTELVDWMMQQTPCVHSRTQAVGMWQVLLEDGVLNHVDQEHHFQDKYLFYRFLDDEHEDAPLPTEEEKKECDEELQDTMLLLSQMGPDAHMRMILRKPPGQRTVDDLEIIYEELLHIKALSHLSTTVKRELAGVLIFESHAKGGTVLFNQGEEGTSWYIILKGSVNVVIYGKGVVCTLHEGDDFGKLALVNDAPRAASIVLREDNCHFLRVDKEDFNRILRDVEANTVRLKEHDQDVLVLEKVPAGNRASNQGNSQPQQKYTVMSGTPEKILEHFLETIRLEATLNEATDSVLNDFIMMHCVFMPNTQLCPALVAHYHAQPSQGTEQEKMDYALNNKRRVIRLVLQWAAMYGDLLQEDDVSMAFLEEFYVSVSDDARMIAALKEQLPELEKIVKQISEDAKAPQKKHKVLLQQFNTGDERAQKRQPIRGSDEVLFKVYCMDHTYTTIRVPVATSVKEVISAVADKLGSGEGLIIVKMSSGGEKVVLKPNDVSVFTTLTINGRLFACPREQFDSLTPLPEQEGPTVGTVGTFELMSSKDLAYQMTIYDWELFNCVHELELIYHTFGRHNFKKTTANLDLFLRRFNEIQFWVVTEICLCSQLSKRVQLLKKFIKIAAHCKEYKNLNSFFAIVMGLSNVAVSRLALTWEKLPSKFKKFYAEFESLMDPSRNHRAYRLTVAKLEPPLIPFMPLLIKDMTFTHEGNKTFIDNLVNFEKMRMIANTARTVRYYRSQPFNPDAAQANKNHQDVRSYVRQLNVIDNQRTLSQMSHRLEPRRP
# Rap guanine nucleotide exchange factor 3 (Homo sapiens), sequence (O95398 whole entry, looked up): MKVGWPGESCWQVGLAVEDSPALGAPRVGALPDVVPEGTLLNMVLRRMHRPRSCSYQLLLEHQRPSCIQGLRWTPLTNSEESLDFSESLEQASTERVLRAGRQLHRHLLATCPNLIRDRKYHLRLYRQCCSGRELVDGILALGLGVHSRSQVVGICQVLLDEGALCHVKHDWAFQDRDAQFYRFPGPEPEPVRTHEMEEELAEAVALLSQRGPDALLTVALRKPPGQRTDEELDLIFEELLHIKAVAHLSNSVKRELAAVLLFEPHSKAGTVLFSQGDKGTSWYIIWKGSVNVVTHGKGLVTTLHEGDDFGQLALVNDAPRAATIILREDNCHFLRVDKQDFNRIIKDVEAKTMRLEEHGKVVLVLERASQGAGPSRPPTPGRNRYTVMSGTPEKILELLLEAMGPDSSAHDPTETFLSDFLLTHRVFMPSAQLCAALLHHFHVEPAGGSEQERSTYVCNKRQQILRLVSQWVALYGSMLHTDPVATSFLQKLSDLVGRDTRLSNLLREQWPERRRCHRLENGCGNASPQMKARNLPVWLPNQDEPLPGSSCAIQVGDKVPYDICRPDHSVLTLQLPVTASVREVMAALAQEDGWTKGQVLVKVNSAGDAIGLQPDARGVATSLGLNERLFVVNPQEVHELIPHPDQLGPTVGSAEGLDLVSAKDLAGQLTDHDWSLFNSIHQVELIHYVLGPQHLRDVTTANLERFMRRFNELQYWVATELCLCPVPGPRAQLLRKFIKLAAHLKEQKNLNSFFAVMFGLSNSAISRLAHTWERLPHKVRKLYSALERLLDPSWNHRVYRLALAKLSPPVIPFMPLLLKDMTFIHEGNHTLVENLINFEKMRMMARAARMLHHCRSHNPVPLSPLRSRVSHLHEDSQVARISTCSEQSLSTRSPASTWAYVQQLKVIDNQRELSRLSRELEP
# Vitamin D3 receptor (Homo sapiens), sequence (P11473 whole entry, looked up, the tested form may be a part): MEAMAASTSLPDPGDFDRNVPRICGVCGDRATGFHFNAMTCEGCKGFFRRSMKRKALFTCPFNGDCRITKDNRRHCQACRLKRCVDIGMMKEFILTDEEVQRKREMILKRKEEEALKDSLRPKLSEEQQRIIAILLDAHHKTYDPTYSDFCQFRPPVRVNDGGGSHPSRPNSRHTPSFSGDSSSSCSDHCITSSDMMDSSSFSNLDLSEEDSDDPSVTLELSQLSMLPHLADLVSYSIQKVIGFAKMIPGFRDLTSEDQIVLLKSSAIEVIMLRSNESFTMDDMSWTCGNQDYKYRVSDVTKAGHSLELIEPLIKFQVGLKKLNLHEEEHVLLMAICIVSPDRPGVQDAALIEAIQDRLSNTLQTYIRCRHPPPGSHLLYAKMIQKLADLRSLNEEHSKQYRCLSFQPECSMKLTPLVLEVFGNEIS
# Phosphoglycerate kinase, glycosomal (Trypanosoma brucei brucei), sequence (P07378 whole entry, looked up): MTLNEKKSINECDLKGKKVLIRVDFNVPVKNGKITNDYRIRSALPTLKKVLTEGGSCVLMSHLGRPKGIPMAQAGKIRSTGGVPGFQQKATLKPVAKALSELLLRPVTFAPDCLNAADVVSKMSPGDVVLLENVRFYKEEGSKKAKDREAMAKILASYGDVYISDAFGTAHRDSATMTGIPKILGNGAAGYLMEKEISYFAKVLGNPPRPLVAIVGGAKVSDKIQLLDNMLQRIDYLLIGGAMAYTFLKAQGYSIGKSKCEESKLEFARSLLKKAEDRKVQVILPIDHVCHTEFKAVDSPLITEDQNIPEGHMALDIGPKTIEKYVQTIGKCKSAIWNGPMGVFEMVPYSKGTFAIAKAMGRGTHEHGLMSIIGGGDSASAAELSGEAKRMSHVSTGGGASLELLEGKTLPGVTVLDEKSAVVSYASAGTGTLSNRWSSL
# DNA polymerase kappa (Homo sapiens), sequence (Q9UBT6 whole entry, looked up): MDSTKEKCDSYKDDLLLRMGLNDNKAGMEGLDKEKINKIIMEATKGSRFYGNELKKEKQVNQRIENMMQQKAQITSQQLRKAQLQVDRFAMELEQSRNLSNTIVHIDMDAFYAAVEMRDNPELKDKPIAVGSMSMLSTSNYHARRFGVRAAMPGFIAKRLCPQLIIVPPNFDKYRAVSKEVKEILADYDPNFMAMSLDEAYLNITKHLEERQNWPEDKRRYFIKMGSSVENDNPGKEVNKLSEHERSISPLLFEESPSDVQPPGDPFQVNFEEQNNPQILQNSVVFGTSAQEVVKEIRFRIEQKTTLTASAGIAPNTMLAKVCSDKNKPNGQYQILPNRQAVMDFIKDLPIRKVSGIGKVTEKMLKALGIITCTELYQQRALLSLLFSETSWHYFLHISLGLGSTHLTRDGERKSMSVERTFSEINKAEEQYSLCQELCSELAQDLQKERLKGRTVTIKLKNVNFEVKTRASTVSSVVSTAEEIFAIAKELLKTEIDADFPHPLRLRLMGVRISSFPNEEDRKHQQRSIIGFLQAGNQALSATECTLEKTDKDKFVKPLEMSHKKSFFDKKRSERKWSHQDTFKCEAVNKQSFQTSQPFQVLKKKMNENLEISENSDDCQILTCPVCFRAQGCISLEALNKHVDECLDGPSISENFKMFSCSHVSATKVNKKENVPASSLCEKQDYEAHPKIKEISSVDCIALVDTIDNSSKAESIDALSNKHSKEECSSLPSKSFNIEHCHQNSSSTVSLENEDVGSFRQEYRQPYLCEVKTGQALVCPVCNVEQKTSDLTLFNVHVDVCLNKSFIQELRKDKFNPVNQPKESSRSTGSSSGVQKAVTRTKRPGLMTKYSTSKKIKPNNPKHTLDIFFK
# DNA polymerase eta (Homo sapiens), sequence (Q9Y253 whole entry, looked up): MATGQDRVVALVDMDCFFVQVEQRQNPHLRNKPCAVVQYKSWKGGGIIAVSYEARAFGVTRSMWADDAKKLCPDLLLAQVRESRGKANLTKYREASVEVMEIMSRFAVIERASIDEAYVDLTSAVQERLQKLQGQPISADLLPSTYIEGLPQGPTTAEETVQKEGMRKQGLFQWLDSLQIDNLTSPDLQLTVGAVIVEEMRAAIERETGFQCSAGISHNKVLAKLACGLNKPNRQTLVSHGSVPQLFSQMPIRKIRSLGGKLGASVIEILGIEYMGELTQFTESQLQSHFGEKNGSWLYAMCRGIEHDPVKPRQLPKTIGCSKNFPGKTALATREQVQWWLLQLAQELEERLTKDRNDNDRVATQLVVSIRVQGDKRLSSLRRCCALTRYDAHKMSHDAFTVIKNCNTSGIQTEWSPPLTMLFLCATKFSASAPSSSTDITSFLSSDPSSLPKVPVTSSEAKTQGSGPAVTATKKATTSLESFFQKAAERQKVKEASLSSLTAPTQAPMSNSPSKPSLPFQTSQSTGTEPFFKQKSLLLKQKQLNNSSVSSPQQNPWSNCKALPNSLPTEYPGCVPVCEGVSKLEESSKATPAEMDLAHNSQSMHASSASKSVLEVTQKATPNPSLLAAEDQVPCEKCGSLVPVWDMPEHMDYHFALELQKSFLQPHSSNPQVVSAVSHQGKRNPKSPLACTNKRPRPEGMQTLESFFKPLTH
# Flap endonuclease 1 (Homo sapiens), sequence (P39748 whole entry, looked up): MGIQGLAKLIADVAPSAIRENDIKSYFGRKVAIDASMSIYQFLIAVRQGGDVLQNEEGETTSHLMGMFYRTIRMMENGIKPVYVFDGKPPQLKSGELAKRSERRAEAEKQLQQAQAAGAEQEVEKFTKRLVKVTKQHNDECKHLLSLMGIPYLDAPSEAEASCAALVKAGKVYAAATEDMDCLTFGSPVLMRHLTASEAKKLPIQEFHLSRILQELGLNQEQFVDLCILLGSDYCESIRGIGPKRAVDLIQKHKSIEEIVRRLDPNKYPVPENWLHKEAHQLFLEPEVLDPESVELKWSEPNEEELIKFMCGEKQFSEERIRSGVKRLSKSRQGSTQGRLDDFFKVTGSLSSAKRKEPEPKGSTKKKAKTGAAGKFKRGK
smiles,measurement,setting,value
N#CC(C#N)=NNc1ccc(S(N)(=O)=O)cc1,Potency,[1],44.7 µM (active)
same,Potency,[2],inactive
same,activation,[3],"3.48% [at 17.1 µM, percent relative to cAMP agonist control]"
same,"activity change, negative = inhibition",[4],1.67% [at 12.7 µM]
same,"activity change, negative = inhibition",[5],-8.77% [at 30.8 µM]
CCOC(=O)[C@]12Cc3cc(Cl)ccc3[C@H]1N(C1CCCCC1)C(=O)c1ccccc12,Potency,[1],inactive
same,Potency,[2],inactive
same,Potency,[3],inactive
same,Potency,[4],inactive
Cn1cc(C=C2C(=O)NC(=O)NC2=O)c2ccccc21,Potency,[1],inactive
same,Potency,[2],79.4 µM (active)
same,Potency,[3],63.1 µM (active)
same,Potency,[4],75.7 µM (active)
same,outcome,[5],inactive
same,Potency,[6],inactive
CCN1C(=O)C(=C/C=C/c2ccco2)C(=O)N(CC)C1=S,Potency,[1],inactive
same,Potency,[2],inactive
same,Potency,[3],inactive
same,Potency,[4],inactive
same,outcome,[5],inactive
COc1ccc(C(SCC(NC(=O)OCc2ccccc2)C(=O)O)c2ccc(OC)cc2)cc1 (stereo unspecified),Potency,[1],inactive
same,Potency,[2],inactive
same,Potency,[3],inactive
same,Potency,[4],inactive
same,outcome,[5],inactive
COc1cccc(-n2c(/C=C/c3ccc(O)c(O)c3)nc3ccccc3c2=O)c1,Potency,[1],31.6 µM (active)
same,Potency,[2],inactive
same,activation,[3],"9.04% [at 17.1 µM, percent relative to cAMP agonist control]"
same,"activity change, negative = inhibition",[4],-22.6% [at 12.7 µM]
CC(Cc1ccc(O)cc1)NCC(O)c1ccc(O)c(O)c1 (stereo unspecified),Potency,[1],22.4 µM (active)
same,Potency,[2],inactive
same,activation,[3],"-2.87% [at 17.1 µM, percent relative to cAMP agonist control]"
same,"activity change, negative = inhibition",[4],-0.704% [at 12.7 µM]
same,"activity change, negative = inhibition",[5],6.78% [at 30.8 µM]
CCOC(=O)c1cc(CC)sc1/N=C/c1c(O)[nH]c(=S)[nH]c1=O,Potency,[1],inactive
same,Potency,[2],100 µM (active)
same,Potency,[3],100 µM (active)
same,Potency,[4],inactive
same,outcome,[5],inactive
CCOC(=O)[C@]12Cc3cc(OC)ccc3[C@H]1N(Cc1ccccc1)C(=O)c1cc(F)c(F)cc12,Potency,[1],inactive
same,Potency,[2],inactive
same,Potency,[3],inactive
same,Potency,[4],inactive
same,outcome,[5],inactive
Nc1c(C(=O)Nc2ccc(Br)cc2F)sc2nc3c(cc12)N1CCC3CC1,Potency,[1],inactive
same,Potency,[2],inactive
same,Potency,[3],inactive
same,"activity change, negative = inhibition",[4],-17.9% [at 12.7 µM]
same,outcome,[5],inactive
COc1ccc(-n2c(O)c(/C=C3\C=Nc4ccc(Br)cc43)c(=O)[nH]c2=O)c(OC)c1,Potency,[1],37.9 µM (active)
same,Potency,[2],inactive
same,Potency,[3],inactive
same,Potency,[4],inactive
same,outcome,[5],inactive
COC(=O)c1cn(C(=O)c2cccc3ccccc23)c2ccccc12,Potency,[1],inactive
same,Potency,[2],inactive
same,Potency,[3],inactive
same,Potency,[4],inactive
same,outcome,[5],inactive
Cc1c2cnn(CC(=O)N3CCC4(CC3)OCCO4)c(=O)c2c(C)n1Cc1ccc(F)cc1,Potency,[1],inactive
same,Potency,[2],inactive
same,Potency,[3],inactive
same,Potency,[4],inactive
same,outcome,[5],inactive
COc1ccc(OC)c(N2C(=O)NC(=O)/C(=C/c3ccc([N+](=O)[O-])s3)C2=O)c1,Potency,[1],7.94 µM (active)
same,Potency,[2],inactive
same,activation,[3],"2.06% [at 17.1 µM, percent relative to cAMP agonist control]"
same,"activity change, negative = inhibition",[4],-32.4% [at 12.7 µM]
same,activation,[6],21.8% [at 30.8 µM]
CC1=C(O)C(=O)C=C2C1=CC=C1C2(C)CCC2(C)C3CC(C)(C(=O)O)CCC3(C)CCC12C (stereo unspecified),Potency,[1],33.8 µM (active)
same,Potency,[2],inactive
same,Potency,[3],inactive
same,Potency,[4],0.953 µM (active)
same,outcome,[5],inactive
same,Potency,[6],inactive
CCc1nc2ccccc2c(=O)n1-c1ccccc1OC,Potency,[1],inactive
same,Potency,[2],inactive
same,Potency,[3],inactive
same,Potency,[4],33.8 µM (active)
same,outcome,[5],inactive
same,Potency,[6],inactive
COc1ccc(N2C(=O)/C(=C/c3ccco3)C(=O)NC2=S)cc1,outcome,[7],inactive
same,outcome,[8],inactive
same,Potency,[9],0.517 µM (active)
same,Potency,[10],1.06 µM (active)
same,Potency,[11],1.52 µM (active)
same,Potency,[12],21.3 µM (active)
same,Potency,[13],3.41 µM (active)
same,Potency,[14],0.67 µM (active)
same,Potency,[15],2.39 µM (active)
same,Potency,[16],0.215 µM (active)
same,Potency,[1],6.31 µM (active)
same,Potency,[2],inactive
same,activation,[3],"10.2% [at 17.1 µM, percent relative to cAMP agonist control]"
same,"activity change, negative = inhibition",[4],33.5% [at 12.7 µM]
same,"activity change, negative = inhibition",[5],-2.79% [at 30.8 µM]
